According to PubChem BioAssay (Tox21):
Records with an inconclusive call do not appear. The source made the active and inactive calls. Unless noted, calls follow the shape of the full dose curve.

Assays:
[1] = Nuclear factor erythroid 2-related factor 2/antioxidant responsive element (Nrf2/ARE) small molecule agonists: qHTS cell viability counter screen in human keratinocytes (AID 1919968; active = well fitted curve in the direction sought with a large enough effect in the repeat runs; an effect the other way counts as inactive or inconclusive; also: nearly all actives have a fitted effect of over 55% in size)
Summary of the method: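 Measured as CellTiter-Fluor fluorescence, this readout tracks cytotoxicity in the same wells as the ARE-luciferase screen. HaCaT reporter cells (1,500/well) received compounds after a 5 h pre-incubation and were exposed for 23 h.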

[2] = Nuclear factor erythroid 2-related factor 2/antioxidant responsive element (Nrf2/ARE) small molecule agonists: luciferase reporter gene qHTS assay in human keratinocytes (AID 1919969); also: nearly all actives have a fitted effect of over 35% in size
[3] = target: Gonadotropin-releasing hormone receptor (Homo sapiens) (UniProt P30968); test: Human gonadotropin-releasing hormone receptor (GnRHR) small molecule agonists, calcium flux assay in GnRHR-HEK293 cells (AID 1920063); also: nearly all actives have a fitted effect of over 35% in size
Summary of the method: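 Fluorescence kinetics (480 nm excitation, 540 nm emission; 3 min, 1 s steps) report calcium mobilisation in human GnRHR-HEK293 cells in agonist mode. Dye incubation: 1 h, 37 C.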

[4] = target: KiSS-1 receptor (Homo sapiens) (UniProt Q969F8); test: Human kisspeptin (KISS1R) small molecule agonists, calcium flux assay in KISS1R-HEK293 cells (AID 1920064; active = well fitted curve in the direction sought with a large enough effect in the repeat runs; an effect the other way counts as inactive or inconclusive)
Summary of the method: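 Measures KISS1R agonism through calcium-sensitive dye fluorescence in stably transfected HEK293 cells, read for 3 min after pin-tool compound delivery; 15-point titrations in triplicate.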

[5] = G protein-coupled receptor (GPCR) small molecule agonists, calcium flux assay: HEK293 wild type cell line counter screen (AID 1920065)
Summary of the method: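 Readout: fluorescence at 480 nm excitation/540 nm emission, sampled at 1 s intervals for 3 min. Cells had been cultured 18 h, then dye-loaded 1 h at 37 C before compound or ATP addition.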

[6] = p53 small molecule agonists, cell-based qHTS assay with human liver microsomes: qHTS cell viability counter screen (AID 1963579); also: nearly all actives have a fitted effect of over 45% in size
Summary of the method: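 Metabolically activated exposure: compounds, human liver microsomes and NADPH (0.5 mg/mL final apiece) were added to p53RE-bla cells seeded 5 h earlier, left 16 h at 37 C, and then assessed for viability by CellTiter-Glo luminescence.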

[7] = p53 small molecule agonists, cell-based qHTS assay: qHTS cell viability counter screen (AID 1963581); also: nearly all actives have a fitted effect of over 45% in size
Summary of the method: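 In the same plates used for the p53 bla reporter, HCT-116 cells given compounds for 16 h at 37 C received CellTiter-Glo; luminescence was recorded 30 min later at room temperature.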

[8] = target: 5-hydroxytryptamine receptor 2A (Homo sapiens) (UniProt P28223); test: 5-hydroxytryptamine receptor 2A (HTR2A) small molecule antagonists, cell-based qHTS assay (AID 1963586); also: nearly all actives have a fitted effect of over 45% in size
Summary of the method: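 Antagonist-mode intracellular calcium assay: DOI (4 nM) added after 5 min compound pre-incubation at room temperature to dye-loaded HTR2A-CHO cells. Fluorescence followed for 3 min, sampled every second.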

[9] = target: 5-hydroxytryptamine receptor 2A (Homo sapiens) (UniProt P28223); test: 5-hydroxytryptamine receptor 2A (HTR2A) small molecule agonists, cell-based qHTS assay (AID 1963587); also: nearly all actives have a fitted effect of over 30% in size
Summary of the method: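 CHO cells stably expressing human HTR2A, plated 18 h, loaded with calcium dye 1 h at 37 C. Agonist mode: compounds added and intracellular calcium fluorescence recorded kinetically for 2 min at 1 sec intervals.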

[10] = target: Muscarinic acetylcholine receptor M1 (Homo sapiens) (UniProt P11229); test: Cholinergic receptor muscarinic 1 (CHRM1) small molecule antagonists, cell-based qHTS assay (AID 1963588); also: nearly all actives have a fitted effect of over 40% in size
Summary of the method: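 CHRM1-CHO calcium-flux assay, antagonist mode. Cells were seeded 18 h, dye-loaded 1 h at 37 C and given compound for 5 min at RT, then acetylcholine was added at 50nM. FDSS fluorescence was read 3 min; 15 concentrations, three runs.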

[11] = target: Muscarinic acetylcholine receptor M1 (Homo sapiens) (UniProt P11229); test: Cholinergic receptor muscarinic 1 (CHRM1) small molecule agonists, cell-based qHTS assay (AID 1963589); also: nearly all actives have a fitted effect of over 35% in size
Summary of the method: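 Each compound was tested at 15 concentrations across three independent runs on dye-loaded CHO cells stably expressing human CHRM1, reading intracellular calcium fluorescence kinetically at 1 sec intervals.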

[12] = cAMP Responsive Elements (CRE) small molecule antagonists, cell-based qHTS assay (AID 1963591; active = well fitted inhibition curve with a large enough effect in the signal ratio in the repeat runs, not every such curve was filed as active; the % refers to the signal ratio)
Summary of the method: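 Inhibition of NKH477-driven (0.25 uM final) CRE-beta-lactamase signal in HEK293T cells, 3 h compound exposure at 37 °C, detected by FRET substrate fluorescence.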

[13] = target: Beta-2 adrenergic receptor (Homo sapiens) (UniProt P07550); test: Adrenergic beta2 receptor (ADRB2) small molecule antagonists, cell-based qHTS assay (AID 1963592); also: series mostly up to about 92 µM; nearly all actives have a fitted effect of over 50% in size
Summary of the method: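 Cells (CHO, stable ADRB2 overexpression) incubated 18-20hr at 37C; compounds added from DMSO; agonist mix (1nM isoproterenol, 100uM IBMX, 25uM Ro-20-1724) added; 0.5hr RT; d2-cAMP and anti-cAMP-cryptate added; 1hr RT; 665/615 nm read.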

[14] = target: Beta-2 adrenergic receptor (Homo sapiens) (UniProt P07550); test: Adrenergic beta2 receptor (ADRB2) small molecule agonists, cell-based qHTS assay (AID 1963593);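 also: CHO cells stably overexpressing human ADRB2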
Summary of the method: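 CHO cells stably over-expressing ADRB2 were plated overnight at 37C, then dosed with compounds plus a stimulation mix containing 100uM IBMX and 25uM Ro-20-1724 for 0.5hr at room temperature. cAMP was measured by HTRF competition, 1hr.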

[15] = target: D(2) dopamine receptor (Homo sapiens) (UniProt P14416); test: Dopamine D2 receptor (DRD2) small molecule agonists, cell-based qHTS assay (AID 1963594); also: nearly all actives have a fitted effect of over 35% in size
Summary of the method: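 HEK293 cells stably expressing human DRD2, pre-treated with PDE inhibitor Ro20-1724 (0.1 mM final) and compound 10 min at room temperature, then stimulated with NKH477 (200nM […]) for 30 min. cAMP read by HTRF (665/620 nm).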

[16] = target: D(2) dopamine receptor (Homo sapiens) (UniProt P14416); test: Dopamine D2 receptor (DRD2) small molecule antagonists, cell-based qHTS assay (AID 1963595; active = well fitted inhibition curve with a large enough effect in the signal ratio in the repeat runs, with a control signal flat; the % refers to the signal ratio)
Summary of the method: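 Antagonist mode in DRD2-HEK293 cells: after compound addition with 0.1 mM Ro20-1724, cells received quinpirole (12 nM) and NKH477 (200 nM) for 30 min at room temperature; HTRF cAMP read after 1 h detection.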

[17] = cAMP Responsive Elements (CRE) small molecule agonists, cell-based qHTS assay (AID 1963590)
Summary of the method: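 Cell line: CRE-bla HEK 293T; medium DMEM/10% dialyzed FBS/0.1 mM NEAA/1 mM pyruvate/25 mM HEPES; 3 h compound exposure; beta-lactamase FRET readout after 2 h substrate loading at RT.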

[18] = p53 small molecule agonists, cell-based qHTS assay with rat liver microsomes: qHTS cell viability counter screen (AID 1963580); also: nearly all actives have a fitted effect of over 45% in size
Summary of the method: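 Viability is assessed in parallel with the p53 reporter read: HCT-116 p53RE-bla cells receive compounds plus rat microsomes and NADPH (0.5 mg/mL final apiece), incubate 16 h at 37 C, and then CellTiter-Glo luminescence is recorded.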
% is scaled to controls: 0 for no effect and ±100 for the full control effect.

Sequence of 5-hydroxytryptamine receptor 2A (Homo sapiens) (P28223 whole entry, looked up): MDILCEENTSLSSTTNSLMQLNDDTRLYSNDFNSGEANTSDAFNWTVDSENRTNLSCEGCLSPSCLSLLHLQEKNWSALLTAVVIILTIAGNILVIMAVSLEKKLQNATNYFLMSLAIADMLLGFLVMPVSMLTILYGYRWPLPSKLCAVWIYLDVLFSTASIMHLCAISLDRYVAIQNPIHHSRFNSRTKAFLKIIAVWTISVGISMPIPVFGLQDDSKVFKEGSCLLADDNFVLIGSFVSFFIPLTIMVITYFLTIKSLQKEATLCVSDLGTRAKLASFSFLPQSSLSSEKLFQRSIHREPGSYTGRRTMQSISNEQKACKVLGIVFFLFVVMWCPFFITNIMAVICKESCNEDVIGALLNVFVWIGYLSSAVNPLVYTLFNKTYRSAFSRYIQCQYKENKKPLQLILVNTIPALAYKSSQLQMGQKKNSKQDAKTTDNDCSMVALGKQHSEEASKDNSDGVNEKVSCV
Sequence of Gonadotropin-releasing hormone receptor (Homo sapiens) (P30968 whole entry, looked up): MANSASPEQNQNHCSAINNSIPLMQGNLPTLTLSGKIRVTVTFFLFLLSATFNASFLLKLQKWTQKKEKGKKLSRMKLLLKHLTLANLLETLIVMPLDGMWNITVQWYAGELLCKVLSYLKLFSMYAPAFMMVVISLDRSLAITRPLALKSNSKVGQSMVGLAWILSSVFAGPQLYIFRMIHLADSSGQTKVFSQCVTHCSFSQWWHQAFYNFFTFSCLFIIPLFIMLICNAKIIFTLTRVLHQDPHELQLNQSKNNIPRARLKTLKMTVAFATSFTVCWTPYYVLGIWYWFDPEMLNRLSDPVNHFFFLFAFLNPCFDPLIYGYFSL
Sequence of Muscarinic acetylcholine receptor M1 (Homo sapiens) (P11229 whole entry, looked up): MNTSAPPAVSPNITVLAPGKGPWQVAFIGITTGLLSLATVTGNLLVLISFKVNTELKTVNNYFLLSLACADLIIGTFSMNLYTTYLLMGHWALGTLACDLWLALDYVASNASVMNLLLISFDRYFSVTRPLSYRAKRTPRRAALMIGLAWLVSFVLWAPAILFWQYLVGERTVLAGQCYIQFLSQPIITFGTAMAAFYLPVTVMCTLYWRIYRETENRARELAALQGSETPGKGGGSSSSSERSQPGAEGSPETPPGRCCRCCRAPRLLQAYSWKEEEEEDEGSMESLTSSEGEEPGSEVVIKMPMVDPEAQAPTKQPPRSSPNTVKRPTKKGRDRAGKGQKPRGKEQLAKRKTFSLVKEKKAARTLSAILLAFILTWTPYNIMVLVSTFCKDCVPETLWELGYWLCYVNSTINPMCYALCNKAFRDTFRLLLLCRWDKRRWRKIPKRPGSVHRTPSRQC
Sequence of Beta-2 adrenergic receptor (Homo sapiens) (P07550 whole entry, looked up): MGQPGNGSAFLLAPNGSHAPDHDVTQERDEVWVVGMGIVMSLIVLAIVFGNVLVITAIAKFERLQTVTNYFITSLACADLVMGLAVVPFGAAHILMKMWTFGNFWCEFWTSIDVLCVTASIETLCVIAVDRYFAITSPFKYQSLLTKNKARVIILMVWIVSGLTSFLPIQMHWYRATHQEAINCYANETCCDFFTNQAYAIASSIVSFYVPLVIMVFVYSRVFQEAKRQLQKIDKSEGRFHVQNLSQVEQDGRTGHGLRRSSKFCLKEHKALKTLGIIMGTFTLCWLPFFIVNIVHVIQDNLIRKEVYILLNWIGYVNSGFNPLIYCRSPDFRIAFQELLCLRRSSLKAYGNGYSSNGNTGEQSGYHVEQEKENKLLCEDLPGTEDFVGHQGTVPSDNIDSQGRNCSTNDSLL
Sequence of D(2) dopamine receptor (Homo sapiens) (P14416 whole entry, looked up): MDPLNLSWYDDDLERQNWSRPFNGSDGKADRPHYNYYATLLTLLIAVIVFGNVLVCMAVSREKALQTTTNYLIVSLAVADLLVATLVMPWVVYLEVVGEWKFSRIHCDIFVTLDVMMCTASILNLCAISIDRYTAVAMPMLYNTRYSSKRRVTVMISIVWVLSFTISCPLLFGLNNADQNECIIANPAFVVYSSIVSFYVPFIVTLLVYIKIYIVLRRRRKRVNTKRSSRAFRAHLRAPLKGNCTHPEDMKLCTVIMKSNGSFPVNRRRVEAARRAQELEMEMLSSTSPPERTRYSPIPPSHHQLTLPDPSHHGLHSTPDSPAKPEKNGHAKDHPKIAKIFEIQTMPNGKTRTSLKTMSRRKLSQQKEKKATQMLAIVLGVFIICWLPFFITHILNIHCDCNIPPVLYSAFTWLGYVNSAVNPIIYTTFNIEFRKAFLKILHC
Sequence of KiSS-1 receptor (Homo sapiens) (Q969F8 whole entry, looked up): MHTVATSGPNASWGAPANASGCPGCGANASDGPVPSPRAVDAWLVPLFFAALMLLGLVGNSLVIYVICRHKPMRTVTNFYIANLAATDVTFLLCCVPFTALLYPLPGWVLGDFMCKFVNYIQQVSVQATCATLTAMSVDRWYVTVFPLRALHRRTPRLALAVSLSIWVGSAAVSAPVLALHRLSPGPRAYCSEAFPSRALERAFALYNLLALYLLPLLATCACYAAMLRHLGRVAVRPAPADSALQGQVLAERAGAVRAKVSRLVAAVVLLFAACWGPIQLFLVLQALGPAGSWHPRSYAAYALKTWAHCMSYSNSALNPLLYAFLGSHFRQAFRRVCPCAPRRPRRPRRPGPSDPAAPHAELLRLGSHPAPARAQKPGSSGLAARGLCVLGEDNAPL

CCN(CCC#N)c1ccccc1
inactive: Potency [1] | Potency [2] | Potency [3] | Potency [4] | Potency [5] | Potency [6] | Potency [7] | Potency [8] | Potency [9] | Potency [10] | Potency [11] | Potency [12] | Potency [13] | Potency [14] | Potency [15] | Potency [16]

Brc1c2ccccc2c(Br)c2ccccc12
inactive: activity change, negative = cytotoxicity [1] 9.04% [at 8.39 µM] | activity, positive = activation [2] -5.36% [at 8.39 µM] | activity change [3] -0.0865% [at 5.22 µM, hits give high values] | activation [4] 0.391% [at 6.97 µM] | activation [5] -0.151% [at 5.23 µM] | activity change, negative = cytotoxicity [6] 1.01% [at 5.99 µM] | activity change, negative = cytotoxicity [7] 12.6% [at 5.99 µM] | activity, negative = inhibition [8] 33.2% [at 5.62 µM] | activation [9] 0.903% [at 7.02 µM] | activity, negative = inhibition [10] -2.59% [at 5.58 µM] | activation [11] -0.0159% [at 6.97 µM] | activation [17] 1.87% [at 8.39 µM] | activity change, negative = inhibition [12] 2.05% [at 8.39 µM] | activity change, negative = inhibition [13] -10.4% [at 8.39 µM] | activation [14] 3.4% [at 8.39 µM] | activation [15] 2.55% [at 8.39 µM] | activity change, negative = inhibition [16] -0.559% [at 8.38 µM]

CN(c1nccc(=O)[nH]1)C1CCN(c2nc3ccccc3n2Cc2ccc(F)cc2)CC1
inactive: Potency [1] | Potency [2] | Potency [3] | Potency [4] | Potency [5] | Potency [6] | Potency [18] | Potency [8] | Potency [10] | Potency [11] | Potency [13] | Potency [14] | Potency [15] | Potency [16]

CC(C)CC(C)(C)C
inactive: Potency [1] | Potency [2] | Potency [3] | Potency [4] | Potency [5] | Potency [6] | Potency [7] | Potency [8] | Potency [9] | Potency [10] | Potency [11] | Potency [13] | Potency [15]

COc1nc(C)nc(N)n1
inactive: Potency [1] | Potency [2] | Potency [3] | Potency [4] | Potency [5] | Potency [6] | Potency [7] | Potency [8] | Potency [9] | Potency [10] | Potency [11] | Potency [17] | Potency [12] | Potency [13] | Potency [14] | Potency [16]

O=C(O)CC(=O)C(=O)O
inactive: Potency [1] | Potency [2] | Potency [3] | Potency [4] | Potency [5] | Potency [6] | Potency [7] | Potency [8] | Potency [11] | Potency [17] | Potency [12] | Potency [13]

CC1=C(O)C(=O)CO1
inactive: Potency [1] | Potency [2] | Potency [3] | Potency [4] | Potency [5] | Potency [6] | Potency [7] | Potency [8] | Potency [9] | Potency [10] | Potency [11] | Potency [12] | Potency [13] | Potency [14] | Potency [15] | Potency [16]

C1C2OC2C2C1C1CC2C2OC12 (stereo not given)
inactive: Potency [1] | Potency [2] | Potency [3] | Potency [4] | Potency [5] | Potency [6] | Potency [7] | Potency [8] | Potency [9] | Potency [11] | Potency [17] | Potency [13] | Potency [15] | Potency [16]

CC(=O)SCc1ccco1
inactive: Potency [1] | Potency [2] | Potency [3] | Potency [4] | Potency [5] | Potency [6] | Potency [18] | Potency [8] | Potency [9] | Potency [11] | Potency [17] | Potency [13] | Potency [16]

O=C1NC(=O)c2cccc3cccc1c23
inactive: Potency [1] | Potency [2] | Potency [3] | Potency [4] | Potency [5] | Potency [6] | Potency [7] | Potency [8] | Potency [10] | Potency [12] | Potency [13] | Potency [14] | Potency [15] | Potency [16]
